This note sets out measurements from PubChem BioAssay AID431 (Sanford-Burnham Center for Chemical Genomics, 2006).

In all, about 63,000 compounds went through this assay and about 1,100 (1.7%) were called active.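 How the source made its calls: active means compounds whose percent cytotoxicity in the single-dose primary screen, scaled between solvent and toxic-drug controls, exceeds 50; inactive means the rest.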 What follows is part of a selection rich in actives, with near analogues and random picks from the rest. Potency and affinity values are given separately.

This assay in a line: cytotoxicity in KRAS-transformed pancreatic duct cells, primary screen, cell-based, fluorescence, HTS (AID 431).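 Further: 0% = DMSO solvent wells and 100% = doxorubicin-treated wells.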 Particulars: HPDE-C7K KRASV12 cells, Alamar Blue viability, 48 h; at 10 µM; active compounds read high. (In general: Alamar Blue is a resazurin reagent that responds to reducing activity.)
For `CCCCn1c(N)c(C(=O)NCCN2CCOCC2)c2nc3ccccc3nc21`, the cytotoxicity was -9.3% (inactive).

With `COc1ccc(C2SCC(=O)Nc3c2c(=O)[nH]n3C2CCCCCC2)cc1` (stereo not given), the cytotoxicity is 80.4% (active). With `CCCCCn1c(=O)c(C(=O)NCc2ccncc2)c(O)c2ccccc21`, the cytotoxicity is 33.3% (inactive). In the case of `CCOC(=O)c1c(N)n(Cc2ccco2)c2nc3ccccc3nc12` it was -13.8% (inactive); in that of `CC(C)[C@@]1(NC(=O)[C@@H]2C[C@@H]3c4cccc5[nH]cc(c45)C[C@H]3N(C)C2)O[C@@]2(O)[C@@H]3CCCN3C(=O)[C@H](Cc3ccccc3)N2C1=O`, 77.9% (active); in that of `CC(C)C(=O)N1CCN(CCN=Cc2c(O)n(C)c(=O)n(C)c2=O)CC1`, 0.5% (inactive). Under `CCOc1ccc(C2SCC(=O)Nc3c2c(=O)[nH]n3C2CCCCCC2)cc1` (stereo not given) stands -11.1% (inactive); under `O=C(Nc1ccc(OC(=O)N2CCCC2)cc1)N1CCOCC1`, -8.6% (inactive). In the case of `CCCCCCn1c(=O)c(C(=O)Nc2ccncc2)c(O)c2ccccc21`, the cytotoxicity was 46.4% (inactive).

On to `O=C1NC(=O)C(CCc2ccncc2)(C2CCCCC2)C(=O)N1`, for which the cytotoxicity was -0.4% (inactive). Under `NCCc1c[nH]c2ccc(F)cc12` stands -7.8% (inactive); under `Cc1ccc2c(c1)C(c1ccccc1)NCC(=O)N2` (stereo not given), 2.7% (inactive); under `CCCCNC(=O)c1c(N)n(CCCOC)c2nc3ccccc3nc12`, 47.2% (inactive). In the case of `Cc1oc(-c2ccc(Cl)cc2)nc1CS(=O)CC(=O)N1CCC2(CC1)OCCO2` (stereo not given) it was -19.8% (inactive); in that of `CCC(=NCCC1=CCCCC1)c1c(O)[nH]c(=O)[nH]c1=O`, 22.3% (inactive). In the case of `OC1(c2ccccc2F)CC2CCC(C1)N2CCN1CCOCC1` (stereo not given) it was -1.8% (inactive).

As for `CCCCn1c(O)c(C=NCCCN(CC)CC)c(=O)[nH]c1=O`, the cytotoxicity was 6.9% (inactive). On to `COc1ccc(C2NCc3ccc4c(c3-n3cccc32)OCO4)cc1O` (stereo not given), for which the cytotoxicity was 59.8% (active). Under `CCCCCn1c(=O)c(C(=O)Nc2ccncc2)c(O)c2ccccc21` stands 73.1% (active); under `CCOc1ccc(-n2c(CC)nc3ccccc3c2=O)cc1`, 1.5% (inactive); under `Cn1c(O)c(C=NCCOc2ccc(Cl)cc2)c(=O)n(C)c1=O`, -12.3% (inactive). As for `Cc1ccc(CN2CCN(C)CC2)c(C)c1`, the cytotoxicity was 14.3% (inactive).

Consider `O=c1c2ccccc2nc(-c2cccs2)n1-c1cnccn1`, for which the cytotoxicity was 15.2% (inactive).

With `CC(C)OC(=O)c1c(N)n(Cc2ccco2)c2nc3ccccc3nc12`, the cytotoxicity is -9% (inactive). In the case of `Cc1ccc(CN2CC3CC(C2)c2cccc(=O)n2C3)cc1` (stereo not given) it was -9.1% (inactive); in that of `C[C@@]1(CO)[C@H](O)CC[C@@]2(C)[C@H]1CC[C@H]1C[C@@H]3C[C@@]12CC[C@]3(O)CO`, 69.7% (active); in that of `O=P(/C(=N/O)N1CCCCC1)(N1CCOCC1)N1CCOCC1`, -3.8% (inactive). Under `O=C1NC(=O)C2(Cc3ccccc3N3CCCC32)C(=O)N1c1ccccc1` (stereo not given) stands -2.3% (inactive).

Regarding `COc1ccc(C2NCc3ccc4c(c3-n3cccc32)OCO4)cc1OC` (stereo not given), the cytotoxicity was 3.2% (inactive). In the case of `O=C1CN=C(c2ccccc2)c2oc3ccc(Br)cc3c2N1` it was -15.6% (inactive); in that of `Cc1nc2c(-c3ccc(F)cc3)c(C)nn2c(C)c1CCC(=O)N1CCC2(CC1)OCCO2`, 9.4% (inactive); in that of `CCCCn1c(N)c(C(=O)OCC2CCCO2)c2nc3ccccc3nc21` (stereo not given), 34.2% (inactive).

Regarding `C=CCn1c(O)c(C(C)=NCCN2CCOCC2)c(=O)[nH]c1=O`, the cytotoxicity was 3.7% (inactive).

`Cc1ccc2c(c1)C1CN(C)CCC1N2C(=O)c1ccco1` (stereo not given): the cytotoxicity was 2.2% (inactive). In the case of `CN=C(SCc1cc2c(cc1Cl)OCO2)c1c(O)n(C)c(=O)n(C)c1=O`, the cytotoxicity was -13.4% (inactive). With `COc1ccc(-n2c(SC)nc3ccccc3c2=O)cc1`, the cytotoxicity is -4.7% (inactive). Under `COCCOC(=O)c1c(N)n(Cc2ccco2)c2nc3ccccc3nc12` stands 15.2% (inactive). Under `O=P(C(c1ccc2c(c1)OCO2)N1CCOCC1)(N1CCOCC1)N1CCOCC1` (stereo not given) stands -15.1% (inactive); under `COC(=O)c1ccc(COc2cc(C)cc3oc(=O)c4c(c23)CCCC4)o1`, 4.3% (inactive).

Regarding `O=P(OCC(F)(F)C(F)F)(N1CCOCC1)N1CCOCC1`, the cytotoxicity was -6.6% (inactive). In the case of `Cc1ccc(S(=O)(=O)N2CN3CCN(C3)C2)cc1` it was 11.8% (inactive); in that of `CN(C)CCc1nc2ccccc2c(=O)n1-c1ccccc1`, 11.7% (inactive). For `COc1ccc(Cn2c(N)c(C(=O)NCc3ccco3)c3nc4ccccc4nc32)cc1OC`, the cytotoxicity is 3.1% (inactive).

Take `CCCCn1c(=O)c(C(=O)Nc2ccccc2S(N)(=O)=O)c(O)c2ccccc21`: the cytotoxicity is -11.7% (inactive). Consider `COc1cccc(OC)c1C1=NCC(=O)Nc2c1oc1ccc(Br)cc21`, for which the cytotoxicity was 56.7% (active). In the case of `CC(=NCc1ccc(F)cc1)c1c(O)n(C)c(=O)n(C)c1=O` it was 37.8% (inactive); in that of `CCCNS(=O)(=O)c1ccc(OCC(=O)N2CCN(Cc3ccccc3)CC2)cc1`, 8% (inactive). Under `COc1ccc(C2SCC(=O)Nc3c2c(=O)[nH]n3C2CCCCC2)cc1` (stereo not given) stands -1.2% (inactive). In the case of `CCOC(=O)c1ccc(N2C(=O)CC(N3CCC(C#N)(c4ccccc4)CC3)C2=O)cc1` (stereo not given) it was -11.3% (inactive); in that of `CCn1nc(-c2cccs2)nc2c(=O)n(C)c(=O)nc1-2`, 127% (active); in that of `O=C(c1csc2c1CCCCC2)N1CCC2(CC1)OCCO2`, -9.8% (inactive). `CC(C)(C)OC(=O)c1c(N)n(Cc2ccco2)c2nc3ccccc3nc12`: the cytotoxicity is 56.1% (active). Under `O=P1(NC2CCCC2)COc2ccccc2OC1` stands -11.9% (inactive). Under `COC(=O)C(O)(c1ccc2c(c1)CCCN2)C(F)(F)F` (stereo not given) stands -24.5% (inactive).

On to `CCc1nc(N2CCNCC2)c(C#N)c2c1CSC(C)(C)C2`, for which the cytotoxicity is 31.9% (inactive).

Turning to `O=C(C(Cc1ccccc1)NS(=O)(=O)c1ccc(F)cc1)N1CCC2(CC1)OCCO2` (stereo not given), the cytotoxicity was 10.2% (inactive). In the case of `CCCCCn1c(=O)c(C(=O)NCc2ccccn2)c(O)c2ccccc21` it was 8.3% (inactive); in that of `CCn1nc(-c2ccccc2)nc2c(=O)n(C)c(=O)nc1-2`, 123% (active); in that of `CCCCc1ccc2[nH]cc(CCN)c2c1`, 89.6% (active). In the case of `CC(=O)CC(C)(C)n1c[n+](C)nn1` it was 18.4% (inactive); in that of `CC(C)CC1C(C#N)=C(N)Oc2c1c(=O)oc1ccccc21` (stereo not given), 8.9% (inactive); in that of `CC1SC2(CN3CCC2CC3)NC1=O` (stereo not given), -32% (inactive). Under `Cc1ccc2c(c1)CC1(CN2C)C(=O)NC(=O)N(c2ccccc2C)C1=O` (stereo not given) stands 8.7% (inactive); under `c1cc2n(c1)-c1c(ccc3c1OCO3)CNC2c1ccc2c(c1)OCO2` (stereo not given), 27.4% (inactive). Turning to `CCCCCn1c(N)c(C(=O)NCCN2CCOCC2)c2nc3ccccc3nc21`, the cytotoxicity was 6.4% (inactive).

Consider `CSc1nnc(C2CCNCC2)n1C`, for which the cytotoxicity was -11.4% (inactive). Under `CCN(CC)C(=O)c1ccc(NC(=O)Cn2nc(C)c3ccccc3c2=O)cc1` stands -7.8% (inactive); under `O=c1c(C=NCCN2CCNCC2)c(O)n(C2CCCCC2)c(=O)n1C1CCCCC1`, 95.1% (active); under `C=CCN1C(=O)C2(C(C(=O)OCC)=C(N)Oc3ccccc32)C2=C1CCCC2=O` (stereo not given), -6.6% (inactive).

As to `CC(C)[C@H]1C(=O)N2CCC[C@H]2[C@]2(O)O[C@](NC(=O)[C@@H]3C=C4c5cccc6[nH]cc(c56)C[C@H]4N(C)C3)(C(C)C)C(=O)N12`, the cytotoxicity is -1.3% (inactive). Regarding `CCOC(=O)c1c(N)n(CCN2CCCCC2)c2nc3ccccc3nc12`, the cytotoxicity is 1.7% (inactive). In the case of `CCOC(=O)c1cccc([P+](=O)O)c1` it was 7.5% (inactive); in that of `CCCCn1c(O)c(C(CC)=Nc2cccc(C(=O)O)c2)c(=O)[nH]c1=O`, -13.6% (inactive); in that of `COc1ccc(CCNC(=O)c2c(N)n(CCN3CCOCC3)c3nc4ccccc4nc23)cc1`, 76.9% (active). With `CC(C)[C@@]1(NC(=O)[C@@H]2C=C3c4cccc5[nH]cc(c45)C[C@H]3N(C)C2)O[C@@]2(O)[C@@H]3CCCN3C(=O)[C@H](Cc3ccccc3)N2C1=O`, the cytotoxicity is 29.5% (inactive). In the case of `CC(C)CCn1c(N)c(C(=O)OCC2CCCO2)c2nc3ccccc3nc21` (stereo not given) it was 51.5% (active); in that of `Nc1c(C(=O)NCc2ccco2)c2nc3ccccc3nc2n1Cc1ccc(F)cc1`, 95.8% (active). Under `CCc1nc2ccccc2c(=O)n1-c1cccc(OC)c1` stands -14% (inactive).

On to `CCCCCCn1c(N)c(C(=O)NCCN2CCOCC2)c2nc3ccccc3nc21`, for which the cytotoxicity was 86.3% (active). Under `Cc1ccc2c(c1)CC1(CN2C)C(=O)NC(=O)N(CCC2=CCCCC2)C1=O` (stereo not given) stands 5.2% (inactive); under `Nc1c(C(=O)NCCN2CCOCC2)c2nc3ccccc3nc2n1Cc1ccco1`, 20.7% (inactive); under `COc1ccc(Cn2c(N)c(C(=O)NCc3ccco3)c3nc4ccccc4nc32)cc1`, 75.2% (active). `CC(=NCCCN1CCCCC1)c1c(O)n(Cc2ccccc2)c(=O)[nH]c1=O`: the cytotoxicity is 9.4% (inactive). In the case of `O=c1c2ccccc2nc(CSc2ncnc3nc[nH]c23)n1-c1ccccc1` it was 64.8% (active); in that of `CSC(=Nc1ccccc1)c1c(O)n(C)c(=O)n(C)c1=O`, 5.2% (inactive). In the case of `COCCOC(=O)c1c(N)n(Cc2ccc(OC)cc2)c2nc3ccccc3nc12` it was -9.2% (inactive); in that of `CC(C)CCOC(=O)c1c(N)n(CC2CCCO2)c2nc3ccccc3nc12` (stereo not given), 26.1% (inactive).

Consider `COc1ccc2[nH]cc(CCN(C)C)c2c1`, for which the cytotoxicity was 19.9% (inactive). For `C=Cn1ccnc1P(=S)(c1c(C)nn(-c2ccccc2)c1C)c1nccn1C=C`, the cytotoxicity was 8.8% (inactive). Under `CCCCn1c(=O)c(C(=O)Nc2cnccn2)c(O)c2ccccc21` stands 51.5% (active); under `O=C(NCC(c1cccnc1)N1CCOCC1)Oc1ccccc1` (stereo not given), 2.6% (inactive); under `O=c1[nH]c(=O)n(C2CCCCCC2)c(O)c1C=NCCCN1CCOCC1`, -13.6% (inactive). In the case of `CCCCc1nc(N2CCNCC2)c(C#N)c2c1CSC(C)(C)C2`, the cytotoxicity is 71.5% (active).

With `O=c1[nH]c(=O)n(Cc2ccccc2)c(O)c1C=NCCN1CCNCC1`, the cytotoxicity was -15% (inactive). In the case of `c1ccc2c(CCNCc3ccc4c(c3)OCO4)c[nH]c2c1` it was 23.6% (inactive).
